# Results: PubChem BioAssay (EPA / NIEHS)
# Calls of active or inactive are those of the source. The calls were made as follows: active = hit-call score of the fitted dose curve at least 0.9, where 1 is the maximum; inactive = score below 0.9.
# How the values were obtained:
# [1] = target: Transcription factor E2F1 (Homo sapiens) (UniProt Q01094); assay: ATG_E2F_CIS: Attagene CIS-FACTORIAL HepG2 Assay for human E2F Transcription Factor 1 (AID 2282935); details: HepG2 Attagene cis-reporter, E2F reporter RNA transcripts; actives raise or lower the signal
# In short: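 Measures reporter transcript levels via RT-PCR with capillary electrophoresis detection in HepG2 cells harboring cis-regulated reporter units; 24 h post-dose; bidirectional curve fitting with DMSO as baseline.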
# [2] = ATG_E_Box_CIS: Attagene CIS-FACTORIAL HepG2 Assay for human Enhancer Box (E-box) (AID 2282936); details: HepG2 E-box cis-reporter transcription, actives raise or lower the signal
# In short: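 First, HepG2 cells receive multiple cis-regulated reporter constructs by transient transfection. Next, chemicals are applied for 24 h. Finally, reporter mRNA is quantified via RT-PCR and capillary electrophoresis, with DMSO as baseline.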
# [3] = ATG_M_61_CIS: Attagene CIS-FACTORIAL HepG2 Assay for M61 Transcription Factor (Internal Marker) (AID 2282937); details: HepG2 Attagene CIS-FACTORIAL M61 internal marker reporter; actives raise or lower the signal
# In short: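 HepG2 cells transiently transfected with multiplexed cis-promoter reporter units reporting endogenous transcription factor activity, measured 24 h after dosing. Reporter mRNA quantified by RT-PCR and capillary electrophoresis; bidirectional fit against DMSO baseline.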
# [4] = ATG_ERE_CIS: Attagene CIS-FACTORIAL HepG2 Assay for Estrogen Response Element (ERE) (AID 2282940); details: HepG2 ERE cis-reporter, Attagene RNA transcript; actives raise or lower the signal
# In short: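 Fluorescence of capillary-separated, FAM-labelled reporter cDNA fragments indicates reporter mRNA levels in HepG2 cells exposed to chemicals for 24 h. Transient transfection with cis-regulated units; data fitted in both directions against DMSO.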
# [5] = ATG_Ets_CIS: Attagene CIS-FACTORIAL HepG2 Assay for human Erythroblast Transformation Specific (ETS) (AID 2282941); details: HepG2 ETS cis-reporter transcription, actives raise or lower the signal
# In short: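 HepG2 cells transiently transfected with cis-promoter reporter transcription units were dosed for 24 h; reporter mRNA was measured by RT-PCR, 6-FAM primer extension, HpaI digestion and capillary electrophoresis, with bidirectional fitting against DMSO baseline.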
# [6] = target: Hepatocyte nuclear factor 3-beta (Homo sapiens) (UniProt Q9Y261); assay: ATG_FoxA2_CIS: Attagene CIS-FACTORIAL HepG2 Assay for human Forkhead box A2 (FOXA2) (AID 2282942); details: HepG2 cis-reporter transcription factor activity, 24 h; actives raise or lower the signal
# In short: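 HepG2 transiently transfected with a multiplexed cis-promoter reporter library read endogenous FOXA2 activity. After 24 h compound exposure, reporter mRNA was quantified by RT-PCR, HpaI digestion and capillary electrophoresis. Bidirectional fit against DMSO.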
# [7] = ATG_FoxO_CIS: Attagene CIS-FACTORIAL HepG2 Assay for human Forkhead box O (FoxO) (AID 2282943); details: HepG2 Attagene cis-reporter, FoxO element, mRNA; actives raise or lower the signal
# In short: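 HepG2 cells transiently transfected with cis-element-driven reporter units report endogenous FoxO activity. After 24 h chemical exposure, reporter mRNA quantified by RT-PCR, fluorescent labeling, HpaI digestion and capillary electrophoresis; bidirectional fit versus DMSO.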
# [8] = ATG_GATA_CIS: Attagene CIS-FACTORIAL HepG2 Assay for human GATA Binding Protein (AID 2282944); details: HepG2 GATA cis-element reporter, Attagene multiplex mRNA; actives raise or lower the signal
# In short: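 After transfecting HepG2 cells with multiple cis-regulated reporter units, chemicals are dosed for 24 h; isolated RNA undergoes RT-PCR and fluorescent labeling before capillary electrophoresis, with activity expressed against DMSO.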
# [9] = ATG_GLI_CIS: Attagene CIS-FACTORIAL HepG2 Assay for human Zinc Finger Protein GLI1 (AID 2282945); details: HepG2, Attagene cis-factorial reporter mRNA, GLI element; actives raise or lower the signal
# In short: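 Transiently transfected HepG2 cells report endogenous transcription factor activity via cis-element-driven reporter units. After 24 h compound exposure, reporter mRNA was measured by RT-PCR with capillary electrophoresis; bidirectional fitting against DMSO baseline.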
# [10] = target: Bile acid receptor (Homo sapiens) (UniProt Q96RI1); assay: ATG_IR1_CIS: Attagene CIS-FACTORIAL HepG2 Assay for human Nuclear Receptor Subfamily 1 Group H Member 4 (NR1H4), IR1 submotif (AID 2282946); details: IR1 reporter transcription, actives raise or lower the signal
# In short: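 HepG2 cells transiently transfected with multiple cis-promoter-driven reporter units to measure endogenous transcription factor activity; 24 h exposure. Reporter mRNA read by RT-PCR, FAM labelling, HpaI digestion and capillary electrophoresis. Bidirectional fit versus DMSO.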
# [11] = ATG_GRE_CIS: Attagene CIS-FACTORIAL HepG2 Assay for human Glucocorticoid Response Elements (GRE) (AID 2282947); details: HepG2 GRE cis-reporter, Attagene multiplex mRNA; actives raise or lower the signal
# In short: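 Endogenous transcription factor activity is read through cis-element reporter constructs transiently transfected into HepG2 cells. After 24 h treatment, labelled RT-PCR products are resolved by capillary electrophoresis; DMSO sets baseline for bidirectional curve fitting.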
# [12] = ATG_ISRE_CIS: Attagene CIS-FACTORIAL HepG2 Assay for human Interferon Regulatory Factor 1 (IRF1) binding to an Interferon-Stimulated Response Element (ISRE) (AID 2282948); details: HepG2 ISRE cis-reporter (Attagene), mRNA transcription readout; actives raise or lower the signal
# In short: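 HepG2 cells transiently transfected with multiplexed cis-promoter reporter units; after 24 h compound exposure, reporter mRNA quantified by RT-PCR, FAM labelling, HpaI digestion and capillary electrophoresis. Bidirectional fit versus DMSO baseline.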
# [13] = ATG_M_32_CIS: Attagene CIS-FACTORIAL HepG2 Assay for M32 Transcription Factor (Internal Marker) (AID 2282949); details: HepG2 Attagene cis-factorial M32 reporter, mRNA; actives raise or lower the signal;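 also: background control marker of the multiplexed CIS panel rather than a real target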
# In short: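 Following 24 h chemical exposure of HepG2 cells transiently expressing cis-promoter reporter constructs, reporter transcript levels were determined by RT-PCR with fluorescent labelling and capillary electrophoresis, then fitted bidirectionally against DMSO.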
# [14] = ATG_M_06_CIS: Attagene CIS-FACTORIAL HepG2 Assay for M06 Transcription Factor (Internal Marker) (AID 2282950); details: HepG2 Attagene CIS-FACTORIAL M06 internal marker reporter; actives raise or lower the signal
# In short: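 HepG2 liver cells, 24 h exposure. Reporter transcripts from transfected cis-element constructs quantified by RT-PCR/capillary electrophoresis fluorescence. Bidirectional curve fit against DMSO.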
# [15] = target: Hypoxia-inducible factor 1-alpha (Homo sapiens) (UniProt Q16665); assay: ATG_HIF1a_CIS: Attagene CIS-FACTORIAL HepG2 Assay for human Hypoxia Inducible Factor 1 (HIF1A) (AID 2282951); details: HepG2 Attagene cis-factorial HIF1a reporter transcription; actives raise or lower the signal
# In short: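 HepG2 cells transiently transfected with multiple cis-regulated reporter transcription units measure endogenous transcription factor activity. After 24 h exposure, reporter mRNA is quantified by RT-PCR with 6-FAM labelling, HpaI digestion and capillary electrophoresis. Bidirectional fitting against DMSO.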
# [16] = target: Hepatocyte nuclear factor 6 (Homo sapiens) (UniProt Q9UBC0); assay: ATG_HNF6_CIS: Attagene CIS-FACTORIAL HepG2 Assay for human Hepatocyte Nuclear Factor 6 (HNF6) (AID 2282952); details: HepG2 Attagene cis-factorial HNF6 reporter transcription; actives raise or lower the signal
# In short: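 Transiently transfected HepG2 cells expressing cis-regulated reporter transcription units were exposed to chemical for 24 h in a 24-well format. Reporter transcript abundance was determined by fluorescence capillary electrophoresis.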
# [17] = target: Heat shock factor protein 1 (Homo sapiens) (UniProt Q00613); assay: ATG_HSE_CIS: Attagene CIS-FACTORIAL HepG2 Assay for human Heat Shock Transcription Factor 1 (HSE) (AID 2282953); details: HepG2 HSE cis-reporter, Attagene RNA transcription; actives raise or lower the signal
# In short: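 Endogenous transcription factor activity captured via cis-promoter reporter units transfected into HepG2; treatment lasted 24 h. Fluorescence intensity of reporter fragments analysed with bidirectional curve fitting, DMSO baseline.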
# [18] = ATG_MRE_CIS: Attagene CIS-FACTORIAL HepG2 Assay for human Metal Responsive Element (MRE) (AID 2282954); details: HepG2 MRE cis-reporter transcription, Attagene multiplex; actives raise or lower the signal
# In short: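 Fluorescent reporter fragments separated by capillary electrophoresis give mRNA induction for the MRE unit after 24 h treatment of transfected HepG2 cells. Endogenous transcription-factor activity is read; DMSO serves as negative control and baseline.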
# [19] = ATG_M_19_CIS: Attagene CIS-FACTORIAL HepG2 Assay for M19 Transcription Factor (Internal Marker) (AID 2282939); details: HepG2 Attagene CIS-FACTORIAL M19 internal marker reporter; actives raise or lower the signal
# In short: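 Signals come from fluorescence of labelled reporter-specific PCR fragments resolved by capillary electrophoresis, following 24 h treatment of HepG2 cells transfected with cis-promoter reporter units; activity was fitted in both directions relative to DMSO.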
# Hepatocyte nuclear factor 3-beta (Homo sapiens), sequence (Q9Y261 whole entry, looked up): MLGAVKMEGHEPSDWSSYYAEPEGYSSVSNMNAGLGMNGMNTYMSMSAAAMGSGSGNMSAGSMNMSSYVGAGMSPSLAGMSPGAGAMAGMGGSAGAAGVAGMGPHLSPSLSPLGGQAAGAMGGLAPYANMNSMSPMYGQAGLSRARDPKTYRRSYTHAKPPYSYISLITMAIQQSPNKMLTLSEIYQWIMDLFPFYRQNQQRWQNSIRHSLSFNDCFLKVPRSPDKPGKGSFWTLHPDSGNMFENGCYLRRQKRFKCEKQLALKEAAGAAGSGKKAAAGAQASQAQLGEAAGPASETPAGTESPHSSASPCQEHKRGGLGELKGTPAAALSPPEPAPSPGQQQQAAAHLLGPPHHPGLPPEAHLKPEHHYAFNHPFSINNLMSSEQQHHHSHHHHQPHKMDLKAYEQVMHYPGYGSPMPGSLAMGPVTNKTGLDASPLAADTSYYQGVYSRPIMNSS
# Hypoxia-inducible factor 1-alpha (Homo sapiens), sequence (Q16665 whole entry, looked up): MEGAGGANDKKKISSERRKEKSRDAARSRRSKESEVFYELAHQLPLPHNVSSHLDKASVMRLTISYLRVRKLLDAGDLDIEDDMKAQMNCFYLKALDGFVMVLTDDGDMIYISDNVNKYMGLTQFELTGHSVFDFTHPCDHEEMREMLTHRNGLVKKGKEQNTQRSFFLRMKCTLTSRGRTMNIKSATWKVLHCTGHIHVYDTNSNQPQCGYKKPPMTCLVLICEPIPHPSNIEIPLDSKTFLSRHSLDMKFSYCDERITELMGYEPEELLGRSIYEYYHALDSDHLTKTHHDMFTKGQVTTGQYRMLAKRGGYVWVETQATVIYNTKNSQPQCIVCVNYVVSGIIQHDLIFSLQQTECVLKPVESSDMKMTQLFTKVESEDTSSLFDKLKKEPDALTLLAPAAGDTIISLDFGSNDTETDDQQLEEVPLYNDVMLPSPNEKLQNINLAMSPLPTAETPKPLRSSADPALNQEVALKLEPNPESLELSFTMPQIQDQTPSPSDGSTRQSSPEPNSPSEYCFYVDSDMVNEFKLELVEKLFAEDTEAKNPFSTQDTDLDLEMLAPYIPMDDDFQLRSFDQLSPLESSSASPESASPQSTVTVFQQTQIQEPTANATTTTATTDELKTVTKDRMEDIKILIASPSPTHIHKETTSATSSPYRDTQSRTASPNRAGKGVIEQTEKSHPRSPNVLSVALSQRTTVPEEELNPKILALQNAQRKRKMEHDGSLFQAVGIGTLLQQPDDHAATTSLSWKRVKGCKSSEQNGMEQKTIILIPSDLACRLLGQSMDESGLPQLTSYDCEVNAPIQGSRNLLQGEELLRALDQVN
# Bile acid receptor (Homo sapiens), sequence (Q96RI1 whole entry, looked up): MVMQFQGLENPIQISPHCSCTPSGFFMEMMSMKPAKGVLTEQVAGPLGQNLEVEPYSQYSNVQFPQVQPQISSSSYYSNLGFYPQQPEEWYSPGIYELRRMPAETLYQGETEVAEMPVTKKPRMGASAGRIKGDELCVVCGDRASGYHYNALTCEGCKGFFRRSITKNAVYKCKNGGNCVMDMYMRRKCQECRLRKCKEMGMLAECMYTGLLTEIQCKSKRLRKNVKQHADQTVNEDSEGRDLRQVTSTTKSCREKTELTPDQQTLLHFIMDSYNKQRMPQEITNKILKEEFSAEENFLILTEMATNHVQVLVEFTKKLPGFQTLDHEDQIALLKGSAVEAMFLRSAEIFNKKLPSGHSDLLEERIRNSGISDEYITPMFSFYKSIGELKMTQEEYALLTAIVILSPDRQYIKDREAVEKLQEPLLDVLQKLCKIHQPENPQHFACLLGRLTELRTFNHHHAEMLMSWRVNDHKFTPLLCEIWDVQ
# Hepatocyte nuclear factor 6 (Homo sapiens), sequence (Q9UBC0 whole entry, looked up): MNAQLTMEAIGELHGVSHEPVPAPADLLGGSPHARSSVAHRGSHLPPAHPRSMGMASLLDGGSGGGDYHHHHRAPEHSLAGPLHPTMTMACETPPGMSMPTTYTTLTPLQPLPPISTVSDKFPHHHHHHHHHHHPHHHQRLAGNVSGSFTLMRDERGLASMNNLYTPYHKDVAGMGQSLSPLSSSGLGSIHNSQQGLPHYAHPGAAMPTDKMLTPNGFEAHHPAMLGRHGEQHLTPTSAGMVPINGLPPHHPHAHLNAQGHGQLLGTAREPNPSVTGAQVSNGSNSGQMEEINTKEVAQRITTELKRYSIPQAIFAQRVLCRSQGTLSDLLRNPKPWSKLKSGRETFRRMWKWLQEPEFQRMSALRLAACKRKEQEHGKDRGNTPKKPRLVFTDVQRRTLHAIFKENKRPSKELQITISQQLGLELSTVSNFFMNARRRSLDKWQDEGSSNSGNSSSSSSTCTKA
# Transcription factor E2F1 (Homo sapiens), sequence (Q01094 whole entry, looked up): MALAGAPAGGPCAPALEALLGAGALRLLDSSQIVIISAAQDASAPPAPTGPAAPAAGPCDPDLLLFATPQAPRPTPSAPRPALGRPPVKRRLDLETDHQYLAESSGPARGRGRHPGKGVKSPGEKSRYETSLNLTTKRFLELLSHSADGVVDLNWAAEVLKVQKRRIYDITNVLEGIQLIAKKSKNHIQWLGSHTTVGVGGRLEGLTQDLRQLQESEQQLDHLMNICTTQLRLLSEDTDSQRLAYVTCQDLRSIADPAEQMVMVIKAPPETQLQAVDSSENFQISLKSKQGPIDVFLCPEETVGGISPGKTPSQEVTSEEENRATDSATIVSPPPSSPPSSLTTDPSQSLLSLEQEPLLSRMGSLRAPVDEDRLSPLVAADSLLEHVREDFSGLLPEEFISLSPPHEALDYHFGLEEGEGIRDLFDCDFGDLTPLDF
# Heat shock factor protein 1 (Homo sapiens), sequence (Q00613 whole entry, looked up, the tested form may be a part): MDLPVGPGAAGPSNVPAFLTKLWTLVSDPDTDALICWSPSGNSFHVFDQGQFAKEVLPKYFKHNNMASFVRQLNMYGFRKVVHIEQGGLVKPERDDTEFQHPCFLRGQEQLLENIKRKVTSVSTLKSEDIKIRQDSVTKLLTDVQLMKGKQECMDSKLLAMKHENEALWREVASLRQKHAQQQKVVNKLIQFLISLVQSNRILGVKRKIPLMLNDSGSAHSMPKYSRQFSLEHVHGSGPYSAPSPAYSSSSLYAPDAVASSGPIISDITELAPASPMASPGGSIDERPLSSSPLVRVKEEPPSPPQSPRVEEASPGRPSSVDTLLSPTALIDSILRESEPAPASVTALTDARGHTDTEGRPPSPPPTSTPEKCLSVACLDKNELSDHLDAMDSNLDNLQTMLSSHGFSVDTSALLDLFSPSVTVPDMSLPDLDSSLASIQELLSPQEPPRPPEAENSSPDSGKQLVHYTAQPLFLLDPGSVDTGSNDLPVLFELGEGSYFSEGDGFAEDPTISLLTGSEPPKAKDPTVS
compound,measurement,setting,value
C1=COCCC1,outcome,[1],inactive
same,outcome,[2],inactive
same,outcome,[3],inactive
same,outcome,[4],inactive
same,outcome,[5],inactive
same,outcome,[6],inactive
same,outcome,[7],inactive
same,outcome,[8],inactive
same,outcome,[9],inactive
same,outcome,[10],inactive
same,outcome,[11],inactive
same,outcome,[12],inactive
same,outcome,[13],inactive
same,outcome,[14],inactive
same,outcome,[15],inactive
same,outcome,[16],inactive
same,outcome,[17],inactive
same,outcome,[18],inactive
O=S1(=O)CC(Cl)(Cl)C(Cl)(Cl)C1,outcome,[1],inactive
same,AC50,[2],2.8 µM (active)
same,outcome,[3],inactive
same,outcome,[19],inactive
same,outcome,[5],inactive
same,outcome,[6],inactive
same,outcome,[7],inactive
same,outcome,[9],inactive
same,AC50,[10],5.49 µM (active)
same,outcome,[11],inactive
same,AC50,[12],1.37 µM (active)
same,outcome,[13],inactive
same,outcome,[14],inactive
same,outcome,[15],inactive
same,outcome,[16],inactive
same,outcome,[17],inactive
same,AC50,[18],6.29 µM (active)
CCCCC(CC)COCCO (stereo not drawn),outcome,[1],inactive
same,outcome,[2],inactive
same,outcome,[3],inactive
same,outcome,[19],inactive
same,outcome,[4],inactive
same,outcome,[5],inactive
same,outcome,[6],inactive
same,outcome,[7],inactive
same,outcome,[8],inactive
same,outcome,[9],inactive
same,outcome,[11],inactive
same,outcome,[12],inactive
same,outcome,[13],inactive
same,outcome,[14],inactive
same,outcome,[15],inactive
same,outcome,[16],inactive
same,outcome,[17],inactive
same,outcome,[18],inactive
C1CCCNCC1,outcome,[1],inactive
same,outcome,[2],inactive
same,outcome,[3],inactive
same,outcome,[4],inactive
same,outcome,[5],inactive
same,outcome,[6],inactive
same,outcome,[7],inactive
same,outcome,[8],inactive
same,outcome,[9],inactive
same,outcome,[11],inactive
same,outcome,[12],inactive
same,outcome,[13],inactive
same,outcome,[14],inactive
same,outcome,[16],inactive
same,outcome,[17],inactive
same,outcome,[18],inactive
CCCCCCC(O)CCOC(C)=O (stereo not drawn),outcome,[1],inactive
same,outcome,[2],inactive
same,outcome,[3],inactive
same,outcome,[19],inactive
same,outcome,[4],inactive
same,outcome,[5],inactive
same,outcome,[6],inactive
same,outcome,[7],inactive
same,outcome,[8],inactive
same,outcome,[9],inactive
same,outcome,[10],inactive
same,outcome,[12],inactive
same,outcome,[13],inactive
same,outcome,[15],inactive
same,outcome,[16],inactive
same,outcome,[17],inactive
same,outcome,[18],inactive
O=C1CCC(=O)N1,outcome,[1],inactive
same,outcome,[2],inactive
same,outcome,[3],inactive
same,outcome,[19],inactive
same,outcome,[4],inactive
same,outcome,[5],inactive
same,outcome,[6],inactive
same,outcome,[7],inactive
same,outcome,[8],inactive
same,outcome,[9],inactive
same,outcome,[10],inactive
same,outcome,[12],inactive
same,outcome,[13],inactive
same,outcome,[14],inactive
same,AC50,[15],28.2 µM (active)
same,outcome,[16],inactive
same,outcome,[17],inactive
same,outcome,[18],inactive
C=C(C)C(=O)OCCN(C)C,outcome,[1],inactive
same,outcome,[2],inactive
same,outcome,[3],inactive
same,outcome,[19],inactive
same,outcome,[4],inactive
same,outcome,[5],inactive
same,outcome,[6],inactive
same,outcome,[7],inactive
same,outcome,[8],inactive
same,outcome,[9],inactive
same,outcome,[13],inactive
same,outcome,[14],inactive
same,outcome,[15],inactive
same,outcome,[16],inactive
same,outcome,[17],inactive
CC1=CC(C)C(C=O)C(C)C1 (stereo not drawn) (tested in a mixture with another compound),outcome,[1],inactive
same,outcome,[2],inactive
same,outcome,[3],inactive
same,outcome,[19],inactive
same,outcome,[4],inactive
same,outcome,[5],inactive
same,outcome,[6],inactive
same,outcome,[7],inactive
same,outcome,[8],inactive
same,outcome,[9],inactive
same,outcome,[10],inactive
same,outcome,[11],inactive
same,outcome,[12],inactive
same,outcome,[13],inactive
same,outcome,[14],inactive
same,outcome,[15],inactive
same,outcome,[16],inactive
same,outcome,[17],inactive
same,outcome,[18],inactive
